Data on 20 molecules can be found in ChEMBL document CHEMBL5606458, “ASAP - ZIKV NS2B-NS3 protease fluorescence single point” (2024).

Out of some 2,700 compounds screened, about 160 (5.9%) showed an effect of 50% or more. The sample holds strong results, similar compounds and a random draw of the others, so the mix is not that of the screen.

In this test the target is Nonstructural protein 3 (Zika virus) (UniProt A0A024AXB9).
Chain of Nonstructural protein 3 (Zika virus) (A0A024AXB9 as listed by the source): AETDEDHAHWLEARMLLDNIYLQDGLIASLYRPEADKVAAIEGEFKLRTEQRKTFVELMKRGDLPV

As for `O=C(O)c1cc(Cl)ccc1NS(=O)(=O)c1ccc(Oc2ccccc2Cl)cc1`, the inhibition (in general, the change of the read-out against control, counted positive when it falls) turned out to be 25.6% (PRVABC59, Concentration 15.0 uM, Number of replicates 2.0, Standard deviation 1.019095961302742 %); 67% (PRVABC59, Concentration 49.5 uM, Number of replicates 2.0, Standard deviation 0.595671862422896 %); 72.9% (PRVABC59, Concentration 99.01 uM, Number of replicates 2.0, Standard deviation 0.9962463002636517 %); 64.4% (PRVABC59, Concentration 198.0 uM, Number of replicates 2.0, Standard deviation 0.4898259529465772 %).
As to `Cc1ccc(CNC(=O)c2cc(Cl)ccc2NS(=O)(=O)c2ccc(Oc3ccccc3Cl)cc2)s1`, the inhibition runs as follows: (PRVABC59, Concentration 49.5 uM, Number of replicates 2.0, Standard deviation 0.2822395742136887 %) 41.1%; (PRVABC59, Concentration 99.01 uM, Number of replicates 2.0, Standard deviation 0.310134718781715 %) 25.2%; (PRVABC59, Concentration 198.0 uM, Number of replicates 2.0, Standard deviation 2.1364830937799217 %) -9.71%.
As for `COC[C@@H](C)CNC(=O)c1cc(Cl)ccc1NS(=O)(=O)c1ccc(Oc2ccccc2Cl)cc1`, the inhibition worked out at 40.8% (PRVABC59, Concentration 49.5 uM, Number of replicates 2.0, Standard deviation 0.1936300399043851 %); 39.9% (PRVABC59, Concentration 99.01 uM, Number of replicates 2.0, Standard deviation 0.11978876131329876 %); 17.9% (PRVABC59, Concentration 198.0 uM, Number of replicates 2.0, Standard deviation 0.12799289825703533 %).
Turning to `NCc1cccc(NC(=O)c2cccc(NC(=O)OCc3ccccc3)n2)c1`, the inhibition by setting is: (PRVABC59, Concentration 49.5 uM, Number of replicates 2.0, Standard deviation 2.909357334669415 %) 5.59%; (PRVABC59, Concentration 99.01 uM, Number of replicates 2.0, Standard deviation 2.139765153167162 %) 18.9%; (PRVABC59, Concentration 198.0 uM, Number of replicates 2.0, Standard deviation 5.981167842462736 %) 37.7%.
Consider `NCc1cccc(NC(=O)[C@H]2Cc3ccccc3N2C(=O)OCc2ccccc2)c1`, for which the inhibition was -2.12% (PRVABC59, Concentration 49.5 uM, Number of replicates 2.0, Standard deviation 1.3458327451813832 %); 4.14% (PRVABC59, Concentration 99.01 uM, Number of replicates 2.0, Standard deviation 2.0252321038631718 %); 47.3% (PRVABC59, Concentration 198.0 uM, Number of replicates 2.0, Standard deviation 4.242354762898987 %).
Regarding `NCc1cccc(NC(=O)[C@@H](Cc2c[nH]c3ccccc23)NC(=O)OCc2ccccc2)c1`, the inhibition came to 6.59% (PRVABC59, Concentration 49.5 uM, Number of replicates 2.0, Standard deviation 3.967037724259516 %); 30% (PRVABC59, Concentration 99.01 uM, Number of replicates 2.0, Standard deviation 5.155513103183051 %); 61.6% (PRVABC59, Concentration 198.0 uM, Number of replicates 2.0, Standard deviation 1.4247172313715861 %).
As to `NCc1cccc(NC(=O)[C@H]2COC3(CCOCC3)N2C(=O)OCc2ccccc2)c1`, the inhibition is, setting by setting: (PRVABC59, Concentration 49.5 uM, Number of replicates 2.0, Standard deviation 0.9938813563000084 %) 5.38%; (PRVABC59, Concentration 99.01 uM, Number of replicates 2.0, Standard deviation 1.914429893589366 %) 19%; (PRVABC59, Concentration 198.0 uM, Number of replicates 2.0, Standard deviation 1.323095447640423 %) 40.3%.
As for `NCc1cccc(NC(=O)[C@H]2CCCN(C(=O)OCc3ccccc3)C2)c1`, the inhibition is 3.4% (PRVABC59, Concentration 49.5 uM, Number of replicates 2.0, Standard deviation 2.781365363643047 %); 8.89% (PRVABC59, Concentration 99.01 uM, Number of replicates 2.0, Standard deviation 2.023258788415892 %); 18.5% (PRVABC59, Concentration 198.0 uM, Number of replicates 2.0, Standard deviation 2.4646681276670943 %).
Regarding `CCn1ccnc(N[C@@H](Cc2c[nH]c3ccccc23)C(N)=O)c1=O`, the inhibition (PRVABC59, Concentration 49.5 uM, Number of replicates 2.0, Standard deviation 1.4026673489298387 %) stood at 18.1%; the inhibition (PRVABC59, Concentration 99.01 uM, Number of replicates 2.0, Standard deviation 0.19191044848514063 %) was 31.5%; the inhibition (PRVABC59, Concentration 198.0 uM, Number of replicates 2.0, Standard deviation 0.4743186100928729 %) was 43.7%.
On to `NCc1cccc(NC(=O)[C@@H](NC(=O)OCc2ccccc2)C(C2CCC2)C2CCC2)c1`, for which the inhibition is, setting by setting: (PRVABC59, Concentration 49.5 uM, Number of replicates 2.0, Standard deviation 1.6304646588102472 %) 8.82%; (PRVABC59, Concentration 99.01 uM, Number of replicates 2.0, Standard deviation 1.5618151976061267 %) 76.8%; (PRVABC59, Concentration 198.0 uM, Number of replicates 2.0, Standard deviation 0.10609407012035098 %) 99.1%.
Take `NCc1cccc(NC(=O)[C@@H](NC(=O)OCc2ccccc2)C2CCCCC2)c1`: the inhibition stood at 0.383% (PRVABC59, Concentration 49.5 uM, Number of replicates 2.0, Standard deviation 3.670746053577507 %); 19.8% (PRVABC59, Concentration 99.01 uM, Number of replicates 2.0, Standard deviation 4.852210894307134 %); 99.4% (PRVABC59, Concentration 198.0 uM, Number of replicates 2.0, Standard deviation 0.07712401232790286 %).
Take `COc1cc(COc2cccnc2F)nc(N2CCNCC2)n1`: the inhibition was found to be 9.4% (PRVABC59, Concentration 49.5 uM, Number of replicates 2.0, Standard deviation 3.471530038958882 %); 17.8% (PRVABC59, Concentration 99.01 uM, Number of replicates 2.0, Standard deviation 1.2510762616041597 %); 24.4% (PRVABC59, Concentration 198.0 uM, Number of replicates 2.0, Standard deviation 5.474495288404173 %).
Turning to `CC[C@H]1CCN(c2nccn(CC)c2=O)C1`, the inhibition reads like this: (PRVABC59, Concentration 49.5 uM, Number of replicates 2.0, Standard deviation 1.4176871370399688 %) 4.12%; (PRVABC59, Concentration 99.01 uM, Number of replicates 2.0, Standard deviation 1.8963080974288338 %) 10.6%; (PRVABC59, Concentration 198.0 uM, Number of replicates 2.0, Standard deviation 0.25647537430637324 %) 21.7%.
With `CCn1ccnc(N2C[C@@H](O)[C@H](c3c[nH]c4ccccc34)C2)c1=O`, the inhibition turned out to be 7.52% (PRVABC59, Concentration 49.5 uM, Number of replicates 2.0, Standard deviation 0.5666151507099095 %); 18.6% (PRVABC59, Concentration 99.01 uM, Number of replicates 2.0, Standard deviation 0.06434104176194275 %); 34.5% (PRVABC59, Concentration 198.0 uM, Number of replicates 2.0, Standard deviation 0.18264623400765803 %).
For the molecule `Nc1nc(CN2CCNCC2)nc2ccccc12`, the inhibition (PRVABC59, Concentration 99.9 uM, Number of replicates 2.0, Standard deviation 4.738718872161362 %) was -7.53%.
For the molecule `c1ccc2c([C@H]3CCN(CC[C@H]4CCCO4)C3)c[nH]c2c1`, the inhibition is, setting by setting: (PRVABC59, Concentration 49.5 uM, Number of replicates 2.0, Standard deviation 2.014848974851422 %) 6.42%; (PRVABC59, Concentration 99.01 uM, Number of replicates 2.0, Standard deviation 1.491910771840746 %) 12.4%; (PRVABC59, Concentration 198.0 uM, Number of replicates 2.0, Standard deviation 1.9789597532326375 %) 21.4%.
In the case of `O=C(O)c1cccc(NC(=O)c2cccc(OCc3c(Cl)cccc3Cl)c2)c1`, the inhibition by setting is: (PRVABC59, Concentration 49.5 uM, Number of replicates 2.0, Standard deviation 0.05325743212794187 %) 8.22%; (PRVABC59, Concentration 99.01 uM, Number of replicates 2.0, Standard deviation 0.43176580313712193 %) 15.3%; (PRVABC59, Concentration 198.0 uM, Number of replicates 2.0, Standard deviation 0.7170736679224038 %) 28.4%.
On to `NCc1ccc(C[C@H](NC(=O)c2ccccc2)C(=O)Nc2cccc(CN)c2)cc1`, for which the inhibition by setting is: (PRVABC59, Concentration 49.5 uM, Number of replicates 2.0, Standard deviation 1.4806761079016821 %) 29.4%; (PRVABC59, Concentration 99.01 uM, Number of replicates 2.0, Standard deviation 0.13484294125181392 %) 48.1%; (PRVABC59, Concentration 198.0 uM, Number of replicates 2.0, Standard deviation 0.4356460105984289 %) 65.1%.
With `N=C(N)NCCC[C@H](NC(=O)[C@H](Cc1ccc(CN)cc1)NC(=O)c1ccccc1)B(O)O`, the inhibition runs as follows: (PRVABC59, Concentration 10.0 uM, Number of replicates 3.0, Standard deviation 0.04927937550217375 %) 100%; (PRVABC59, Concentration 49.5 uM, Number of replicates 2.0, Standard deviation 0.010099059252786384 %) 99.8%; (PRVABC59, Concentration 49.5 uM, Number of replicates 2.0, Standard deviation 0.01807256864147136 %) 99.7%; (PRVABC59, Concentration 49.5 uM, Number of replicates 2.0, Standard deviation 0.060713041042124986 %) 99.8%; (PRVABC59, Concentration 49.5 uM, Number of replicates 2.0, Standard deviation 0.06905879139685818 %) 99.8%; (PRVABC59, Concentration 49.5 uM, Number of replicates 2.0, Standard deviation 0.08298276144570521 %) 99.9%. The inhibition (PRVABC59, Concentration 49.5 uM, Number of replicates 2.0, Standard deviation 0.10271153264626066 %) turned out to be 99.3%; the inhibition (PRVABC59, Concentration 49.5 uM, Number of replicates 2.0, Standard deviation 0.1066443393745092 %) came out at 99.6%; the inhibition (PRVABC59, Concentration 49.95 uM, Number of replicates 2.0, Standard deviation 0.961660259200824 %) was determined as 101%; the inhibition (PRVABC59, Concentration 99.01 uM, Number of replicates 2.0, Standard deviation 0.020192723708963373 %) turned out to be 99.9%; the inhibition (PRVABC59, Concentration 99.01 uM, Number of replicates 2.0, Standard deviation 0.05005292294196158 %) stood at 99.7%; the inhibition (PRVABC59, Concentration 99.01 uM, Number of replicates 2.0, Standard deviation 0.0511966198231532 %) stood at 99.7%. In addition, the inhibition was 99.4% (PRVABC59, Concentration 99.01 uM, Number of replicates 2.0, Standard deviation 0.06657179015992734 %); 99.9% (PRVABC59, Concentration 99.01 uM, Number of replicates 2.0, Standard deviation 0.07055854485426984 %); 99.8% (PRVABC59, Concentration 99.01 uM, Number of replicates 2.0, Standard deviation 0.0908591644954211 %); 100% (PRVABC59, Concentration 99.01 uM, Number of replicates 2.0, Standard deviation 0.09853596007058937 %); 101% (PRVABC59, Concentration 99.9 uM, Number of replicates 2.0, Standard deviation 0.9426813647289743 %); 99.7% (PRVABC59, Concentration 198.0 uM, Number of replicates 2.0, Standard deviation 0.016157415845136337 %). Besides, the inhibition amounted to 99.5% (PRVABC59, Concentration 198.0 uM, Number of replicates 2.0, Standard deviation 0.0195885064887112 %); 99.6% (PRVABC59, Concentration 198.0 uM, Number of replicates 2.0, Standard deviation 0.04517602680706901 %); 99.7% (PRVABC59, Concentration 198.0 uM, Number of replicates 2.0, Standard deviation 0.06178660556739447 %); 99.7% (PRVABC59, Concentration 198.0 uM, Number of replicates 2.0, Standard deviation 0.09594645769808005 %); 99.2% (PRVABC59, Concentration 198.0 uM, Number of replicates 2.0, Standard deviation 0.10841922745899998 %); 99.7% (PRVABC59, Concentration 198.0 uM, Number of replicates 2.0, Standard deviation 0.1903446087692639 %).
With `NCc1ccc(C[C@H](NC(=O)c2ccccc2)C(=O)N2CCCCC2)cc1`, the inhibition is 7.06% (PRVABC59, Concentration 49.5 uM, Number of replicates 2.0, Standard deviation 1.7023364994641166 %); 12.7% (PRVABC59, Concentration 99.01 uM, Number of replicates 2.0, Standard deviation 1.0175975565444826 %); 22% (PRVABC59, Concentration 198.0 uM, Number of replicates 2.0, Standard deviation 2.6267332126099125 %).
